Data from ChEMBL document CHEMBL3988442, “University of Dundee, Small-Polar-MMV Screening Library” (2021).
For part of these data: Entries with a potency or affinity are not part of this list.

Tests used:
Parameters in all cases: scale not given: direction of the effect not stated beside the values
[1] = biological target: Protein translocase subunit SecA (Escherichia coli (strain K12)) (UniProt P10408); experiment: Assay to Identify E. coli SecA ATPase Inhibitors; type: functional; details: 30 µM
[2] = biological target: T1, Ubiquitin-activating enzyme e1, putative (Leishmania donovani (strain BPK282A1)) (UniProt E9BSI1); experiment: Leishmania donovani Ubiquitin Activating Enzyme (LdE1); type: functional; details: 30 µM
T1 sequence (whole entry): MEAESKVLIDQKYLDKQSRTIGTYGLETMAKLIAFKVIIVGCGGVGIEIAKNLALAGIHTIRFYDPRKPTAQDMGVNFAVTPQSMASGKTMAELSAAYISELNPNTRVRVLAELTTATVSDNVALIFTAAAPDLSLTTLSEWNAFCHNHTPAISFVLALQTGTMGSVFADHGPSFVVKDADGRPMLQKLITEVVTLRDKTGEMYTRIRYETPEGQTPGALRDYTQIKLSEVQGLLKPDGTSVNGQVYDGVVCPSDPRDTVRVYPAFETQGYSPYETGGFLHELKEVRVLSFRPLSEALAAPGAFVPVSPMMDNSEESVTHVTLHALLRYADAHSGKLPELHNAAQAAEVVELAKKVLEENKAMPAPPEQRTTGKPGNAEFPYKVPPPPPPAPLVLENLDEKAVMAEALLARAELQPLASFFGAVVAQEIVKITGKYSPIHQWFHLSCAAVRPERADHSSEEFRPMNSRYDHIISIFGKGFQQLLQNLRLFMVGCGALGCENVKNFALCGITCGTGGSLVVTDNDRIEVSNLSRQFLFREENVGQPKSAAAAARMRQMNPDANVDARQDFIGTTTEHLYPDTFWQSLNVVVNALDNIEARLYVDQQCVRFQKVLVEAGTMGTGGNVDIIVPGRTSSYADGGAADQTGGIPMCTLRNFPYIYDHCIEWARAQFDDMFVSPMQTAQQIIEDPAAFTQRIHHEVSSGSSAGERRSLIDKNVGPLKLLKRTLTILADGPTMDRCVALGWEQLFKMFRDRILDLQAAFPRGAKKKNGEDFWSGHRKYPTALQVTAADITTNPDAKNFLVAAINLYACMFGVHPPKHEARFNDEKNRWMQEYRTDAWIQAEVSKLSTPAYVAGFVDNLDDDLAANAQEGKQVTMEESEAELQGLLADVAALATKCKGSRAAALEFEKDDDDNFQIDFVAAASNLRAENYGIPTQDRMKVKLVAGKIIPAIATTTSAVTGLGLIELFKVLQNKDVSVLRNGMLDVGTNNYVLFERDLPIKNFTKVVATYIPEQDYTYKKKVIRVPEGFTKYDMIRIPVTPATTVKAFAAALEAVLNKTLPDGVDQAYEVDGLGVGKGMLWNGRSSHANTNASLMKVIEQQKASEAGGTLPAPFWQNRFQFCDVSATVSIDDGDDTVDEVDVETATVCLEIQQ

[3] = biological target: Sialic acid-binding Ig-like lectin 9 (Homo sapiens) (UniProt Q9Y336); experiment: Hs-Siglec9 ALPHAscreen SOP 20170721; details: 10 µM
[4] = tested on: Trypanosoma cruzi; experiment: Trypanosoma cruzi phosphomannomutase and mannose-1-phosphate guanylyltransferase assay; type: functional; details: 10 µM
[5] = biological target: T2, Arginase-2, mitochondrial (Homo sapiens) (UniProt P78540); experiment: in vitro enzyme assay to detect the production of urea directly proportional to the activity of Arginase II; type: functional; details: 33.3 µM; also: in the data most compounds retested in dose-response had high values
T2 sequence (whole entry): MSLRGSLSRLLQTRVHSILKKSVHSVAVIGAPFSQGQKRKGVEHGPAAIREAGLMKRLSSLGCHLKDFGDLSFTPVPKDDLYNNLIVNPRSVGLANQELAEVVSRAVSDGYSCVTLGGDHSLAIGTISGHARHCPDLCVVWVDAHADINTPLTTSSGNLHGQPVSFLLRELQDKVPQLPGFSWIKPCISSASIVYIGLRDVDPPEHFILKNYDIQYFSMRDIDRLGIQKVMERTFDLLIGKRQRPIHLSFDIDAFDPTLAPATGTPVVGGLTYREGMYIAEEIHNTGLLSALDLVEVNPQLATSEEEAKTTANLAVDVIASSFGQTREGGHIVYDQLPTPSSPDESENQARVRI

[6] = biological target: T3, Proteasome subunit beta (Trypanosoma cruzi) (UniProt O96673); experiment: Trypanosoma cruzi proteasome chymotrypsin-like activity (TcProtChymo) assay.; also: in the data most compounds retested in dose-response had high values; type: functional; details: 9.37 µM
T3 sequence (whole entry): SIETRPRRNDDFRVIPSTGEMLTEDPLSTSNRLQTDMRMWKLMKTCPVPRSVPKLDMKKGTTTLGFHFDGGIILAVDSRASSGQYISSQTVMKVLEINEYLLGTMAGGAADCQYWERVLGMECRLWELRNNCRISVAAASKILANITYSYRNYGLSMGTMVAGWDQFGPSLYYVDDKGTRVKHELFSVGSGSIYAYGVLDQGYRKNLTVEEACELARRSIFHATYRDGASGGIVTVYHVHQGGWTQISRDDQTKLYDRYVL

[7] = species on record: Homo sapiens; experiment: To identify inhibition of the IFN signalling (Jak-Stat) pathway via expression of an eGFP reporter gene under the control of an IFN-stimulated response element (ISRE) containing MxA promoter.; type: functional; details: 30 µM
[8] = biological target: T4, Tyrosyl-tRNA synthetase, putative (Trypanosoma cruzi (strain CL Brener)) (UniProt Q4DSP6); experiment: Trypanosoma cruzi tyrosyl tRNA synthetase (TcYRS) _High Tyrosine SOP; type: functional; details: 30 µM; also: in the data most compounds retested in dose-response had high values
T4 sequence (whole entry): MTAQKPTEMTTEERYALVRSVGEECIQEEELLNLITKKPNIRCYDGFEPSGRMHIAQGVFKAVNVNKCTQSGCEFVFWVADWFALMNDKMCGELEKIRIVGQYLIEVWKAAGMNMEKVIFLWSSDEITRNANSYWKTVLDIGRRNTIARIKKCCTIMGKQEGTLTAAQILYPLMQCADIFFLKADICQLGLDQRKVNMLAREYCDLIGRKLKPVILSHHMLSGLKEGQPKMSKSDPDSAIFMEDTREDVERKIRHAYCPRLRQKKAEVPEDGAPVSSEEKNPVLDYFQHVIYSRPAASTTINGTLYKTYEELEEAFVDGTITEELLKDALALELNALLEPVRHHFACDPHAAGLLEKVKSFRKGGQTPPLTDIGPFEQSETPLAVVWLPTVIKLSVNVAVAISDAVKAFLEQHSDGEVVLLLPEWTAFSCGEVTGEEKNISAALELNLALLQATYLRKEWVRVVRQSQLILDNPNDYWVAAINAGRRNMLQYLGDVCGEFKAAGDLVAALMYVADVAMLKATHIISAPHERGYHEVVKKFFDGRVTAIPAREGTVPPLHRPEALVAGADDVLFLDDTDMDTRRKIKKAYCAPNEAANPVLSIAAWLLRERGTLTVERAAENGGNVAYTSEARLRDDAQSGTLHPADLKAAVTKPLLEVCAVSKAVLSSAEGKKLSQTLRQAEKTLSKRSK

[9] = biological target: T4, Tyrosyl-tRNA synthetase, putative (Trypanosoma cruzi (strain CL Brener)); experiment: Trypanosoma cruzi tyrosyl tRNA synthetase (TcYRS) SOP; type: functional; details: 30 µM
[10] = biological target: Chromo domain-containing protein 1 (Saccharomyces cerevisiae (strain ATCC 204508 / S288c) (Baker's yeast)) (UniProt P32657); experiment: ScCHD-1 Enzyme Inhibition Assay; type: functional; details: 30 µM; also: in the data most compounds retested in dose-response had high values
Chain of Chromo domain-containing protein 1 (Saccharomyces cerevisiae (strain ATCC 204508 / S288c) (Baker's yeast)) (P32657 whole entry, the tested form may be a part): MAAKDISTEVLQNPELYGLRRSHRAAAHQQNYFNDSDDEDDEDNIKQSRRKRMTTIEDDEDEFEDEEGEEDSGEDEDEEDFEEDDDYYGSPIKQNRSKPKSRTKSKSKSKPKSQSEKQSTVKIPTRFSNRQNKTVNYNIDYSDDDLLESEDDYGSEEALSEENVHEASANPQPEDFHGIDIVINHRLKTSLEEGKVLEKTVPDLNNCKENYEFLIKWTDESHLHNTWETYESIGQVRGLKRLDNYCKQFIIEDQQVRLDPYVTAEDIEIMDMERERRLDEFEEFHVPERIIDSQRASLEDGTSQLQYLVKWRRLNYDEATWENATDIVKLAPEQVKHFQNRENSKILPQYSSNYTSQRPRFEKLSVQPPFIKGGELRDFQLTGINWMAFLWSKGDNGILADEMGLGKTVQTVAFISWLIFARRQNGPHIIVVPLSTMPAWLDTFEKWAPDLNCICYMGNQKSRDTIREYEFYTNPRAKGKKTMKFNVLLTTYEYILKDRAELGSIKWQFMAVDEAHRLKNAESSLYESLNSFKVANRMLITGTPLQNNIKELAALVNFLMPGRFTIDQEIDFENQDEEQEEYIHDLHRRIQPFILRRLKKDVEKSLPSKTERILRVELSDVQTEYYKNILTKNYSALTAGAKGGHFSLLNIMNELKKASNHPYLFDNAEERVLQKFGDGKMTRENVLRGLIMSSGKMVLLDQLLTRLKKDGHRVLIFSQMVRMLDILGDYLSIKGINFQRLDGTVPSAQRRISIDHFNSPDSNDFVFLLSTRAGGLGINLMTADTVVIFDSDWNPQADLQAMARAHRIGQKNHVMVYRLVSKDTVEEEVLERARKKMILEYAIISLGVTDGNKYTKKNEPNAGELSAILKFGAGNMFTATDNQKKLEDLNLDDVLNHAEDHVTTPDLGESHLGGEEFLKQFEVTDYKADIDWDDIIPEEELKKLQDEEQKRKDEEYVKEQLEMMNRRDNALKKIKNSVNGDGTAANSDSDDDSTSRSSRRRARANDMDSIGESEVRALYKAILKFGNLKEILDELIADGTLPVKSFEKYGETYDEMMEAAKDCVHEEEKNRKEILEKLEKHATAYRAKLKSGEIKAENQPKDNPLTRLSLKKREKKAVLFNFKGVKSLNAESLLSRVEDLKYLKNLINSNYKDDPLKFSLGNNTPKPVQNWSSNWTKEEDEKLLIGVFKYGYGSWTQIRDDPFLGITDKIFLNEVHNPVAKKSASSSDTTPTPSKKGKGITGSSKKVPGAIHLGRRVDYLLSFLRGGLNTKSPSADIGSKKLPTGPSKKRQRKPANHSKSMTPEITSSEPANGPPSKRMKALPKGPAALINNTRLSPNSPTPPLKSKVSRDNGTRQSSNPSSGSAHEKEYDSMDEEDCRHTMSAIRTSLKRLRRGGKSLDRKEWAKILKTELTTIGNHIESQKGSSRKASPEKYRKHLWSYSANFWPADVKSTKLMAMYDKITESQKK

Chain of Sialic acid-binding Ig-like lectin 9 (Homo sapiens) (Q9Y336 whole entry): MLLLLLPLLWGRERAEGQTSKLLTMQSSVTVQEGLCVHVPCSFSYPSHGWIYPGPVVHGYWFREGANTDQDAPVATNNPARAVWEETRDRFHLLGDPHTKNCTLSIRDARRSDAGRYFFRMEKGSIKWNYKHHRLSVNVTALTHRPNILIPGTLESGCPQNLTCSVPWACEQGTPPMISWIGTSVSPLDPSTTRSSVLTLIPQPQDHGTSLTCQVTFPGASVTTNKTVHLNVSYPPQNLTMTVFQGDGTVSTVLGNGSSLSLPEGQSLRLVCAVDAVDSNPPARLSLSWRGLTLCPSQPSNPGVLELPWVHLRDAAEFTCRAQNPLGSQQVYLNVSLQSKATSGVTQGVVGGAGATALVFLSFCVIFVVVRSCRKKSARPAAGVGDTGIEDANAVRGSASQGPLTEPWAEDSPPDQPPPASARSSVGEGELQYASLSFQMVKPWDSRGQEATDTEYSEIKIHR
Chain of Protein translocase subunit SecA (Escherichia coli (strain K12)) (P10408 whole entry): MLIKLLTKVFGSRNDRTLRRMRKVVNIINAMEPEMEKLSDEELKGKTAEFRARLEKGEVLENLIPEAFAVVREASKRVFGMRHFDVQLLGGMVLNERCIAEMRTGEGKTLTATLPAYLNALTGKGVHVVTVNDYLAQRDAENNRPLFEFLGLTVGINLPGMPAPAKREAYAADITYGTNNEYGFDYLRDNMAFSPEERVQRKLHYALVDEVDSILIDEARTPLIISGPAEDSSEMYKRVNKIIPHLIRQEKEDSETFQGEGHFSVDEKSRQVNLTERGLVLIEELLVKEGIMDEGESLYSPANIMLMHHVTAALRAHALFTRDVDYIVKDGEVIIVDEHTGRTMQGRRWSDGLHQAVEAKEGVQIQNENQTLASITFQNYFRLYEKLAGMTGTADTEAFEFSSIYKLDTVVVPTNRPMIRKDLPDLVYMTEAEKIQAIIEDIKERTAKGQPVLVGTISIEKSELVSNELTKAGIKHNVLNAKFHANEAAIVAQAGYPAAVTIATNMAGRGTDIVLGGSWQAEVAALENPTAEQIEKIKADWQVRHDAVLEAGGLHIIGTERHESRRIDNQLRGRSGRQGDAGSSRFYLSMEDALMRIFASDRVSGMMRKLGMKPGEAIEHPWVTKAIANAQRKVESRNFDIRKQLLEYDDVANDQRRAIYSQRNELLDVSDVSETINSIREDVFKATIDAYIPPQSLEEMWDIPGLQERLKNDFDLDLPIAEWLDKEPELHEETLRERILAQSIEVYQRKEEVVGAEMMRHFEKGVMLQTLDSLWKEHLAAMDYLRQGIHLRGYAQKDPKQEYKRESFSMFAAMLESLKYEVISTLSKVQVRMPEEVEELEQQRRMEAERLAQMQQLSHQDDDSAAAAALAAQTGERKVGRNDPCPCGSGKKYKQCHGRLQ

Compound	Percent Effect [1]	Percent Effect [2]	Percent Effect [3]	Percent Effect [4]	Percent Effect [5]	Percent Effect [6]	Percent Effect [7]	Percent Effect [8]	Percent Effect [9]	Percent Effect [10]
Cc1cnc(CN(C)C2CCN(Cc3ccccc3C#N)C2)o1 (stereo not given)	0.623%	13.3%	-5.38%	-5.82%	3.1%	18.4%	2.92%	3.68%	7.69%	-11.8%
O=S(=O)(c1ccccc1)N1CCCCC1c1cc[nH]n1 (stereo not given)	-1.23%	9.33%	-5.11%	-6.71%	-1.77%	13.5%	19.2%	-3.17%	0%	-28%
O=C1CCC2(CCCN(CCc3ccccc3)C2)N1Cc1cccnc1 (stereo not given)	-0.897%	22.1%	-2.1%	-2.44%	2.28%	18.8%	4.75%	12.6%	10%	-8.73%
c1cnnc(N2CCCC(NCc3nnc(-c4ccco4)o3)C2)c1 (stereo not given)	-0.0972%	25.6%	-15.5%	1.03%	-0.82%	25.2%	-0.0242%	9.09%	22.9%	-1.66%
CC(C)CC(=O)N1C[C@@H]2CCN(c3ncccn3)C[C@@H]2C1	-0.224%	11.7%	-0.117%	0.375%	-5.02%	14.2%	17.9%	0%	-10%	-10.7%
CCCNC(=O)NCc1cccnc1OC	-1.2%	13.3%	0.677%	-0.803%	2.66%	14.2%	18.8%	2.63%	10.3%	-6.38%
CCn1ccnc1CN1CCC(CCC(=O)Nc2ccccc2Cl)CC1	-1.09%	5.41%	7.23%	6.89%	12.2%	-1.37%	10.8%	1.6%	7.32%	83.4%
COc1ccc(-n2ncc(C(=O)NCC3COC(C)(C)O3)c2N)cc1 (stereo not given)	97.8%	14.7%	-6.21%	-0.592%	1.33%	14.8%	15.7%	1.06%	5%	-19.9%
c1cn2c(n1)CN(CC1CC1)CC(CN1CCOCC1)C2 (stereo not given)	-6.5%	9.09%	6.06%	-2.24%	-2.43%	11%	-10.6%	17.4%	12.8%	0.532%
O=C(c1ccccn1)N1CCN(c2ccc(-c3cccnc3)nn2)CC1	-3.31%	11.7%	4.87%	1.31%	4.11%	21.7%	1.87%	0.966%	10%	-7.95%
O=C(Nc1ccccc1)N1CCn2nnc(COc3cccnc3)c2C1	-6.28%	6.49%	-0.598%	-0.487%	4.86%	5.56%	-5.86%	8.95%	15.4%	5.54%
Cc1nc([C@@H]2C[C@@H]3CCN(C(=O)Cc4ccsc4)C[C@H]3O2)no1	-3.1%	-1.3%	-5.06%	-3.21%	-1.62%	10.5%	-23.3%	-1.58%	0%	-2.29%
